Test results published in ChEMBL document CHEMBL3988442, “University of Dundee, Small-Polar-MMV Screening Library” (2021).
In all, about 48,000 compounds went through this assay and about 13,000 (27%) showed an effect of 50% or more. The list shows a part of the results.

test system: Wolbachia pipientis; experiment: Anti-Wolbachia Cell-Based Screen; format: functional; parameters: scale not given: in the data most compounds retested in dose-response had high values; conditions: 5 µM

Row | SMILES | Percent Effect [%]
1 | CCOCCCNC(=O)C1(C)CCC(=O)N1c1cc(OC)ccc1OC (stereo not drawn) | 128.4
2 | OC(CN1CCN(CC2CC2)CC1)c1ccc(Br)cc1 (stereo not drawn) | 16.18
3 | O=C(c1ccc(-c2nc[nH]n2)cc1)N1CCOC(C(F)(F)F)C1 (stereo not drawn) | 16.44
4 | CC(SCCS(C)(=O)=O)c1nc(Cc2ccc(F)cc2)no1 (stereo not drawn) | -13.13
5 | Cc1ccc(N2CCCN(C(=O)C(C)OCC3CC3)CC2)nn1 (stereo not drawn) | -0.6
6 | CCc1noc(CN2CCCC2c2noc(C3CC3)n2)n1 (stereo not drawn) | 2.482
7 | CN(CCc1ccccc1)Cc1cnc(C2(C)CCCCO2)nc1 (stereo not drawn) | 153.2
8 | COc1ccccc1OC1CCN(C(=O)CCCn2ccnc2)CC1 | 6.898
9 | Cc1cn2cc(C(=O)NC3CCCN(c4ncccn4)C3)ccc2n1 (stereo not drawn) | -3.56
10 | c1cnc2nc(N3CCCC3c3nnc4n3CCCCC4)ccc2n1 (stereo not drawn) | 123.3
11 | Cc1csc(NC(=O)[C@@H]2C[C@H]3[C@H](CCN3S(C)(=O)=O)O2)n1 | 118.9
12 | Cc1cc2nc(C3CCCCC3)c(-c3ccnc(NCCO)n3)cn2n1 | 91.18
13 | NC1(CN2CCCCC2)CCCCC1 | 100.8
14 | COCCC(=O)N1CCOCC(Cc2ccc3c(ccn3C)c2)C1 (stereo not drawn) | 165.7
15 | CCNC(=O)c1cc(OC)c(OC)cc1N(C)S(C)(=O)=O | -20.94
16 | O=C(O)C(F)(F)F.O=S(=O)(c1cccs1)N1CC[C@@H](O)[C@@H]1Cc1ccncc1 | 6.31
17 | COCC(C)(CCO)NC(=O)Nc1c(F)cccc1Br (stereo not drawn) | 1.184
18 | O=C(NCCCNc1ccc(C(F)(F)F)cn1)c1ccc(F)cc1Br | 166.7
19 | Cc1ccccc1C(=O)Nc1ccc([C@H]2OCC(=O)N(C)[C@@H]2CO)cc1 | -10.53
20 | O=C(COCC1CC1)N1CCSCC1 | -4.058
21 | CC(C)C(C(=O)N1CCN(c2ccncc2)CC1)n1cncn1 (stereo not drawn) | -6.945
22 | COc1ccc(C(C)NC(=O)NCCc2ccc(C)nc2)c(OC)c1 (stereo not drawn) | 8.171
23 | CSCc1cccc(C(=O)N2CCN(CC(C)O)CC2)c1 (stereo not drawn) | -7.975
24 | O=C(NCCN1CCOCC1)c1cc(-c2ccccc2Cl)[nH]n1 | 0.5934
25 | Cc1cc(NCC2(O)CCOCC2)nc2ccccc12 | 15.38

Row | SMILES | Percent Effect [%]
26 | N#Cc1cc(F)c(NCCc2cccnc2)c(F)c1 | 0.2383
27 | CCC(=O)N1C[C@@H]2CCN(c3cnccn3)C[C@@H]2C1.O=C(O)C(F)(F)F | 109.3
28 | Cn1ncc2c(N3CCN(CCC(N)=O)CC3)nc(C3CCCC3)nc21 | 3.18
29 | Cc1ncsc1CN1CC[C@H]2OCC[C@@]2(C(=O)N(C)C)C1 | 3.882
30 | Cn1cncc1C(=O)N1C[C@@H]2CCN(c3cnccn3)C[C@@H]2C1.O=C(O)C(F)(F)F | -2.415
31 | COc1ccc2c(CN3CCN(Cc4cccc(F)c4)CC3)n[nH]c2c1 | 2.522
32 | CCC1CCCCCN1C(=O)c1coc(S(=O)(=O)N(C)C)c1 (stereo not drawn) | 15.41
33 | CC(C)c1nc(C2CCCN2CC(=O)Nc2nncs2)no1 (stereo not drawn) | -0.6487
34 | O=C(CNC(=O)c1ccoc1)NC(c1ccc(F)cc1)C(F)(F)F (stereo not drawn) | 0.03163
35 | CCN1CCN(CCC(=O)NC2CC(c3cccc(Cl)c3)C2)CC1 (stereo not drawn) | -7.949
36 | O=C(CSCCN1CCOCC1)N1CCc2ccccc2C1 | 125
37 | COc1cc(C(=O)N(CCC#N)Cc2ccccn2)cc(OC)c1C | 1.954
38 | CN(CCNC(=O)Nc1ccn(C)n1)Cc1ccc(F)cc1 | 87.45
39 | CC1COCCN1C(=O)c1ccc(=O)n(CCOc2ccccc2)n1 (stereo not drawn) | -6.742
40 | CCC(C)N(Cc1cccnc1)Cc1cc2c(cc1OC)OCO2 (stereo not drawn) | 6.738
41 | CC(=O)N1CCCCC1c1ncnn1-c1ccc2nc(C)sc2c1 (stereo not drawn) | 1.056
42 | O=C(O)CCc1cc2n(n1)CCCN(C(=O)c1cc3ccccc3s1)C2 | 6.416
43 | Nc1ccc(C(=O)N2C[C@@H]3CC[C@H](C2)N(Cc2ccccc2)C3)cn1 | 108.6
44 | CN(C)C(=O)CNC(=O)Nc1cccc(Cl)c1SC(F)F | -14
45 | COc1cc(Cl)c(C)cc1-n1nnc(C(=O)O)c1C | 4.448
46 | Cc1cccc(CN2CCC(Cc3ccccc3F)CC2)n1 | -1.449
47 | CCN(CC)CCCNCC1CCOC(C)(C)C1 (stereo not drawn) | 90.59
48 | COCCN1C[C@@H](C)[C@@]2(COCCN(C(=O)c3ccoc3)C2)C1 | 1.711
49 | Cn1cccc(NC(=O)N2CCC(Cc3ccccc3)C2)c1=O (stereo not drawn) | 25.6
50 | NC(=O)C1CCCN(c2ncnc3c2Cc2ccccc2OC3)C1 (stereo not drawn) | 10.44

Row | SMILES | Percent Effect [%]
51 | CC(C)C(=O)NC1CCCc2nc(N3CCOCC3)ncc21 (stereo not drawn) | 72.33
52 | COc1ccc(C(=O)N(CCO)Cc2ccccc2)c(OC)n1 | 150.7
53 | CNC(=O)CC1CCN(Cc2nc(-c3ccc(SC)cc3)oc2C)CC1 | -19.45
54 | CC(CN1CCCC1)C(=O)NCC1CCN(c2cnn(C)c(=O)c2)CC1 (stereo not drawn) | -3.002
55 | CCN(CC)C(C(=O)Nc1ccc2c(c1)CCC(=O)N2)c1ccccc1 (stereo not drawn) | -21.99
56 | Cc1cc(C)n(CC2CCCN2C(=O)c2cccc3[nH]ncc23)n1 (stereo not drawn) | -3.123
57 | Cc1csc(N2CCN(Cc3ccccn3)CC2)n1 | 105.9
58 | O=C(O)C(F)(F)F.O=C(c1ccncc1)N1CCc2ncnc(C3CC3)c2CC1 | -7.83
59 | CN(CC(N)=O)C(=O)CCCn1ccc2cc(Cl)ccc21 | -3.904
60 | CN(C)c1ccc2c(c1)CN(C(=O)c1c[nH]cn1)C2c1cnco1 (stereo not drawn) | 3.646
61 | Cc1ccc(S(=O)(=O)N2CCC3(CC(C(=O)NCC4CC4)=NO3)C2)cc1 (stereo not drawn) | -17.63
62 | O=C(O)C(F)(F)F.O=C(c1ccncc1F)N1Cc2nc(COCC3CC3)oc2C1 | 11.83
63 | Cc1ccc2nc(NCCN3CCOCC3)n(C)c(=O)c2c1 | 2.729
64 | C[C@@H]1CN(Cc2ccncc2)C[C@]1(C)O | 97.25
65 | c1cnnc(N[C@@H]2CC[C@@H]3CN(Cc4c[nH]c5ccccc45)C[C@@H]32)c1 | 81.26
66 | Cc1cc(CN(C)C(=O)NC(C)Cc2ccc(O)cc2)no1 (stereo not drawn) | 12.34
67 | Cc1cccnc1CC(C)N(C)C(=O)c1cccs1 (stereo not drawn) | -6.366
68 | CN1CCN(C2CCN(Cc3ccc(Cl)cc3)CC2)C1=O | -21.74
69 | O=C(NCc1cn2c(n1)CN(Cc1cccc(F)c1)CC2)C1CCC1.O=C(O)C(F)(F)F | -4.288
70 | CCCNC(=O)Cn1nc(C)c2cnn(C(C)(C)C)c2c1=O | 7.954
71 | COCCNC(=O)NCCc1cccc(OC)c1O | -1.079
72 | CCc1ccc(C2COCCN2C(=O)Nc2ccc(C#N)cc2)o1 (stereo not drawn) | -6.805
73 | COCCCN(C)C1CCCN(Cc2noc(C)n2)C1 (stereo not drawn) | -3.028
74 | Cc1cc(C(=O)O)ccc1NS(=O)(=O)c1c(C)nn(C(C)C)c1C | -9.87
75 | NCc1cnn(-c2ccccc2C(=O)NCc2ccncc2)c1 | -9.699

Row | SMILES | Percent Effect [%]
76 | Nc1cc2c(nn1)CCN(C(=O)c1cccc3c1OCCO3)C2 | 2.04
77 | CCC(Oc1ccc(N(C)S(C)(=O)=O)cc1)C(=O)N(C)C (stereo not drawn) | -17.11
78 | CCc1nc(C)ncc1C(=O)N1CC(C)CN(C)c2ccccc21 (stereo not drawn) | -1.529
79 | CCC(C)n1cnc(S(=O)(=O)N(Cc2cccnc2)C(C)C)c1 (stereo not drawn) | 3.048
80 | O=C(O)CSc1nnc(-c2cn[nH]c2)n1-c1ccccc1C(F)(F)F | -22.33
81 | CN(C)C1CCCN(C(=O)c2ccc3sc4c(c3c2)CCNC4=O)CC1 (stereo not drawn) | -3.9
82 | CCC1=N[C@@]2(CC[C@@H]3CN(Cc4ccccc4F)C[C@@H]32)C(=O)N1.O=C(O)C(F)(F)F | -10.48
83 | COCCNc1ccc(CC2CCCN(Cc3c[nH]cn3)C2)nn1 (stereo not drawn) | 98.89
84 | Cc1nc[nH]c1CN(Cc1ccccc1)Cc1nccs1 | 10.51
85 | COc1ccccc1-c1ncc(CN2C[C@@H](N(C)C)[C@H](C(C)C)C2)s1 | -33.52
86 | Fc1cccc(N2CCc3ncnc(C4CC4)c3CC2)c1 | 8.314
87 | CSc1ccc(NC(=O)COCc2ccccc2)nc1 | -20.64
88 | Cc1ccc(CNCc2ccc(-n3nc(C)cc3C)nc2)cc1 | -14.48
89 | OC1CCN(Cc2ccc(CNc3ccc(Cl)cn3)cc2)CC1 | -3.648
90 | Cc1n[nH]c(C2CN(Cc3csc(C4CCCCC4)n3)CCO2)n1 (stereo not drawn) | -9.689
91 | COc1ccc(C(C)(C)C(=O)NCc2n[nH]c(=O)[nH]2)cc1 | -12.5
92 | COc1ccc(CNC(=O)NCC(O)(c2cccs2)C2CC2)cc1 (stereo not drawn) | 11.16
93 | Cc1nc(C)n(CC2CCCN(CCc3ccncc3)C2)n1 (stereo not drawn) | -0.4528
94 | N#Cc1ccc(F)c(CNC(=O)NCCC(=O)NC2CCCC2)c1 | 6.795
95 | O=C1CNc2ncnc(Nc3cnn(Cc4ccccc4)c3)c2N1 | 115.8
96 | COc1cc(C2(C(=O)N3CCCC(n4cncn4)C3)CC2)ccc1C (stereo not drawn) | 127.9
97 | CCS(=O)(=O)N1Cc2nnn(C)c2C(COCCN(C)C)C1.O=C(O)C(F)(F)F (stereo not drawn) | 7.645
98 | CC(=O)c1ccc(NC(=O)N[C@H](C(=O)O)C(C)C)cc1 | 99.56
